Screening results: PubChem, National Center for Advancing Translational Sciences (NCATS)
NPC1 prom act: activators of NPC1 promoter | Huh7 NPC1 promoter luciferase reporter, 24 h | Potency, µM (top dose mostly 9.22 µM), most hits filed as activators | actives 2.4% (n = 320,000) | AID 485313; also: nearly all actives have a fitted effect of over 60% in size
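Quantitative HTS used a cell-based reporter: Huh7 cells stably bearing the NPC1 promoter upstream of luciferase were treated with compounds for 24 h, and promoter activation was read as luminescence.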
FLuc counter: firefly luciferase modulation, counter-screen for miR-21 project. purified FLuc, Km substrates, luminescence inhibition. Potency, µM (highest dose often 57.5 µM), actives largely listed as inhibitors. actives 6.9% (n = 360,000); also: nearly all actives have a fitted effect of over 55% in size
Target sequence (P08659 whole entry, looked up): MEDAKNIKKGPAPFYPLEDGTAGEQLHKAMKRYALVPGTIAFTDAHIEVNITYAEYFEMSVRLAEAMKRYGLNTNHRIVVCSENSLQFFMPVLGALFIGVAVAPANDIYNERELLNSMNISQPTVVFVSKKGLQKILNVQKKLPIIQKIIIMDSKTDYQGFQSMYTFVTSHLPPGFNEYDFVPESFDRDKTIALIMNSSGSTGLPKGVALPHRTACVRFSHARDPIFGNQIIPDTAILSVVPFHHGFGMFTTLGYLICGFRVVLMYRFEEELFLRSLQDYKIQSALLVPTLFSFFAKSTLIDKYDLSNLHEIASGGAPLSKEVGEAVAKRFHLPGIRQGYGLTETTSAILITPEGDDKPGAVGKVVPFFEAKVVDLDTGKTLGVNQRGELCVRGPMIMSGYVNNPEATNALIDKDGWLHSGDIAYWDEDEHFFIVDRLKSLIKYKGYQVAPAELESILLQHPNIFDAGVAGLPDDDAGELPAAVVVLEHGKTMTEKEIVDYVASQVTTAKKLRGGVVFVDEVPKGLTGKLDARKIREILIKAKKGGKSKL
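Biochemical qHTS of compounds, final roughly 60 µM downward over six points, against 10 nM purified firefly luciferase using Km concentrations of substrates (10 uM D-luciferin, 10 uM ATP) in Tris acetate pH 7.5 buffer; luminescence output.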
ELG1 DNA repair: blocks ELG1-dependent DNA repair in HEK293T cells; Potency, µM (highest dose often 46.1 µM), hits mostly inhibitors; AID 504467; actives 2.3% (n = 330,000); HEK293T ELG1-luciferase reporter, luminescence, 16 h; DNA damage induced by 5-fluorouridine; also: nearly all actives have a fitted effect of over 55% in size
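5-Fluorouridine DNA damage + compound/DMSO, 2,000 cells/well, 16 h, 37 °C/5% CO2. ONE-Glo, 30 min RT, luminescence. Readout = decrease in reporter signal.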
Rab9 promoter act: Rab9 promoter activation; Huh7 Rab9 promoter-luciferase reporter, luminescence, 24 h; Potency, µM (highest dose often 9.22 µM), usual class: activators; actives 2.8% (n = 320,000); AID 485297; also: nearly all actives have a fitted effect of over 60% in size
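Cells were plated at 1500 per well in reduced-serum medium with 10% FBS and left 2 h. Compound in DMSO was then added for 24 h at 37 °C. Reporter signal was read by luminescence after 10 min with luciferase detection reagent.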
ELG1 genotoxic: genotoxicity induction in ELG1-luciferase HEK293T cells. HEK293T ELG1-luciferase reporter, luminescence, 16 h. Potency, µM (series often up to 46 µM), usual class: activators. actives 1.3% (n = 330,000). AID 504466; also: nearly all actives have a fitted effect of over 60% in size
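Reporter readout depends on ELG1 protein level, which increases with genetic stress. After 16 hr compound exposure at 37 °C, luciferase activity was quantified using ONE-Glo.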
SMN2 splice up: SMN2 splice variant enhancement. HEK293 SMN2-luciferase splicing reporter, luminescence, 30-36 h. Potency, µM (highest dose often 46.1 µM), usual class: activators. actives 2.8% (n = 210,000). AID 1458; also: nearly all actives have a fitted effect of over 55% in size
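HEK293 cells carry an SMN2 minigene-luciferase reporter in which exon 7 inclusion puts luciferase in frame. Cells were seeded at 2000 cells/well, attached for 10-12 hours, then exposed to compounds for 30-36 hours at 37C before ONE-Glo luminescence.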
Numbers stand for hits; . = inactive; ? = inconclusive; / = no result shown; [ ] = dose if it differs, or a comment. Compounds with a hit are over-represented: about 9.4% of the library has one in this group of screens. Calls follow the shape of the dose curve; as a rule, active = well fitted curve in the direction sought with a large enough effect; inconclusive = small, poorly fitted or top-dose-only effect, or another doubt; inactive = no such curve, though single readings can be large; an effect the other way counts as inactive or inconclusive.

SMILES | NPC1 prom act | FLuc counter | ELG1 DNA repair | Rab9 promoter act | ELG1 genotoxic | SMN2 splice up
Cc1cc(C)c(C#N)c(SCC(=O)Nc2nnc(-c3ccccc3)s2)n1 | . | .[2.3 µM] | . | . | . | /
O=C(c1ccc(Cl)cc1)c1cnc(-c2ccc(Cl)cc2)s1 | . | . | . | . | . | ?
CCc1cccc(NC(=O)Nc2cccs2)c1 | ? | 8.5µM | ? | 2.8µM | ? | 13µM
O=C(c1cc(-c2ccc(F)cc2)on1)N1CCOCC1 | 1.12µM | 6.01µM | ? | 1.58µM | ? | /
CC(=O)Oc1ccc(-c2cccc(C(=O)O)c2)cc1 | . | 3.79µM | ? | . | ? | .
CC1CN(C(=O)c2ccc(-c3ccccc3Cl)o2)CC(C)O1 (stereo not drawn) | . | ? | ? | . | . | /
Cc1cc(=O)[nH]c(N/N=C/c2c(C)nn(-c3ccccc3)c2C)n1 | . | . | . | . | . | .
O=C(NNC(=O)c1cc2ccccc2cc1O)Nc1ccc(Br)cc1 | . | ? | . | . | . | /
CCOC(=O)C1=C[C@@]2(CC)CCCN3CCc4c(n1c1ccccc41)C32 (stereo partly drawn) | / | / | / | / | / | .
S=c1[nH]nc(-c2ccccc2Cl)n1/N=C/C=C/c1ccco1 | . | . | . | . | . | /
CCc1ccc(NC(=O)c2cc(C(C)C)on2)cc1 | 0.89µM | 1.9µM | ? | 0.63µM | ? | 1.4µM
Cn1c(-c2ccc(F)cc2)cnc1SCC(=O)Nc1ccccc1 | . | . | ? | . | . | .
CC(=O)OC1CCC23CC1(C)CCC2C(C)(C)CC3OC(C)=O (stereo not drawn) | / | / | / | / | / | .
CCC(CC)C1=NN2C(=N)/C(=C\c3cc(C)n(-c4cccc(C)c4)c3C)C(=O)N=C2S1 | . | . | . | . | . | .
O=C(Nc1ccc(Cl)c(Cl)c1)Nc1nccs1 | . | 13.5µM | . | . | . | /
CSc1nc2ccc(NC(=O)C3=NN(c4ccccc4)C(=O)CC3)cc2s1 | . | 19µM | . | . | . | ?
COc1ccc(NC(=O)c2cc(CC(C)C)on2)cc1OC | . | ? | ? | . | 21µM | .
CCc1ccc(NC(=O)c2cc(CC(C)C)on2)cc1 | . | 2.7µM | ? | ? | 16µM | .
Cc1ccc(NC(=O)COC(=O)c2cccc3c2C(=O)c2ccccc2C3=O)c(C)c1 | . | . | 10µM | . | . | .
C/C(N=NC(=[SH+])SCc1ccccc1)=C1\C=CC=CN1.[Cl][Cu] | / | / | / | / | / | .[9.22 µM]
Cc1ccccc1Oc1nc2c(c(=O)n(C)c(=O)n2C)n1Cc1ccc(Br)cc1 | / | . | / | / | / | .
Cc1oc2cc3oc(=O)c(CCC(=O)NCCC(=O)O)c(C)c3cc2c1C | . | 12µM | . | . | . | /
Cc1cc(C)c(NC(=O)COC(=O)c2cccc3c2C(=O)c2ccccc2C3=O)c(C)c1 | . | . | 13µM | . | . | .
CC(=O)Nc1ccccc1-c1nc2ccccc2n(Cc2cccc(Br)c2)c1=O | / | . | / | / | / | /
C=CCn1c(C)cc(C(=O)COc2ncnc3sccc23)c1C | 0.89µM | 2.4µM | ? | 0.79µM | 2.6µM | 5.6µM
SMILES | NPC1 prom act | FLuc counter | ELG1 DNA repair | Rab9 promoter act | ELG1 genotoxic | SMN2 splice up
Cc1cc(Cl)c2oc(C(=O)N3CCN(C(=O)c4ccco4)CC3)c(C)c2c1 | ? | 11µM | . | ? | ? | /
Cc1nc(SCC(=O)Nc2nc3ccccc3s2)n[nH]1 | . | ? | ? | . | . | /
COc1ccc(SCCC(=O)NCc2ccncc2)cc1 | . | . | . | . | . | /
COc1ccccc1C(=O)Nc1ccc(-c2cc(C(F)(F)F)nn2-c2ccccc2)cc1 | / | . | / | / | / | .
COc1ccc(NC(=O)C2CCCN2S(=O)(=O)c2ccc3c(c2)CCCC(=O)N3)cc1Cl (stereo not drawn) | / | . | / | / | / | /
COc1cccc(C(=O)Nc2ccc(Cl)c(C(F)(F)F)c2)c1 | . | 21µM | . | ? | . | .
c1ccc(C2=NN[C@@H]3c4ccccc4-c4ccccc4N3C2)cc1 | / | / | / | / | / | .[9.22 µM]
CC(=O)NS(=O)(=O)c1ccc(NC(=O)c2ccccc2F)cc1 | . | . | . | . | . | .
Cc1c(CC(=O)NCc2ccccc2Cl)c(=O)oc2cc(O)ccc12 | / | 21µM | / | / | / | .
O=C(CCSc1nnc2ccc3ccccc3n12)Nc1ccc(F)cc1 | . | . | . | . | . | .
